What all share (conditions): 10 µM; exposure time: 3 h pre-incubation + 3 h imaging
Assay [1] deals with Danio rerio larvae (5 dpf). As to the kind of experiment: startle (activity period 16 minus period 15, 20-s interval sound) minus DMSO control (percentage points); higher = stronger startle response than DMSO larvae. The gist of the method:
(§1)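 Wild-type 5 dpf zebrafish larvae were exposed to compounds at 10 µM final for 3 h before and 3 h during imaging at 28.5 °C. Larvae were imaged every 6 s and tracked by Z-LaP Tracker. Detections below 0.5 probability and larvae moving under 1% of the time were excluded. Each behavioural measure is the group mean (n = 48) minus the DMSO control mean (n = 844), in percentage points.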

The test system of assay [2] is Danio rerio larvae (5 dpf). As to the kind of experiment: combined optomotor response (time in upper well half, down vs up moving lines, periods 7-14) minus DMSO control (percentage points); higher = stronger optomotor response than DMSO larvae.
In assay [3] the test system is Danio rerio larvae (5 dpf). Briefly: habituation (activity change first vs second 5 min of 1-s interval sound, period 17) minus DMSO control (percentage points); higher = larger habituation measure than DMSO larvae. Summed up:
as §1

Assay [4] relates to Danio rerio larvae (5 dpf). Briefly: 1-h baseline activity (% time moving, periods 1-6) minus DMSO control (percentage points); higher = more locomotor activity than DMSO larvae. The gist of the method:
as §1

The test system of assay [5] is Danio rerio larvae (5 dpf). Briefly: excitability (activity period 17 minus period 16, 1-s interval sound) minus DMSO control (percentage points); higher = more acoustic excitability than DMSO larvae. The gist of the method: as §1

Counter-ions that a name gives are not always drawn.

Consider 34 compounds from the supplement of paper PMC9950053.

Take `COc1cc(Nc2c(C#N)cnc3cc(OCCCN4CCN(C)CC4)c(OC)cc23)c(Cl)cc1Cl` [Bosutinib]: in assay [1], the startle was -0.373. The combined optomotor response in assay [2] was 0.386.
Consider `Nc1nc2c(ncn2COCCO)c(=O)[nH]1` [Acyclovir], for which the habituation in assay [3] worked out at 2.18.
Consider `C[C@@H](O[C@H]1OCCN(Cc2n[nH]c(=O)[nH]2)[C@H]1c1ccc(F)cc1)c1cc(C(F)(F)F)cc(C(F)(F)F)c1` [Aprepitant], for which, in assay [4], the 1-h baseline activity was -8.77. Besides, the combined optomotor response in assay [2] turned out to be 4.63.
Consider `COCCCOc1cc(C[C@@H](C[C@H](N)[C@@H](O)C[C@H](C(=O)NCC(C)(C)C(N)=O)C(C)C)C(C)C)ccc1OC` [Aliskiren hemifumarate], for which the 1-h baseline activity in assay [4] is -5.54. In assay [5], the excitability was determined as 12.7. Besides, the combined optomotor response in assay [2] is 1.73.
As for `CC[C@H](C)C(=O)O[C@H]1C[C@@H](C)C=C2C=C[C@H](C)[C@H](CC[C@@H]3C[C@@H](O)CC(=O)O3)[C@H]21` [Lovastatin], the 1-h baseline activity in assay [4] was -3.77. The combined optomotor response in assay [2] amounted to 5.24.
On the same counts, the results for `Cc1cccc(C)c1OCC(C)N` (stereo not given) [Mexiletine hydrochloride] are 3.37 and 2.6.
With `O=C(O)c1cc(/N=N/c2ccc(S(=O)(=O)Nc3ccccn3)cc2)ccc1O` [Sulfasalazine], the 1-h baseline activity in assay [4] stood at 12.5. The habituation in assay [3] came out at 1.27. For the same compound, the combined optomotor response in assay [2] turned out to be 1.33.
Regarding `CCCc1nc2c(C)cc(-c3nc4ccccc4n3C)cc2n1Cc1ccc(-c2ccccc2C(=O)O)cc1` [Telmisartan], the 1-h baseline activity in assay [4] is -7.8. In addition, the excitability in assay [5] was 15.1. In assay [2], the combined optomotor response was found to be 2.86.
For the compound `CC(C)C(=O)OCC(=O)[C@@]12O[C@H](C3CCCCC3)O[C@@H]1C[C@H]1[C@@H]3CCC4=CC(=O)C=C[C@]4(C)[C@H]3[C@@H](O)C[C@@]12C` [Ciclesonide], the 1-h baseline activity in assay [4] is -10.2. The combined optomotor response in assay [2] turned out to be 1.14.
Take `CCOC(=O)C1=C(C)NC(C)=C(C(=O)OC)C1c1cccc(Cl)c1Cl` (stereo not given) [Felodipine]: the habituation in assay [3] was -11.4.
For `Cc1c(-c2ccc(O)cc2)n(Cc2ccc(OCCN3CCCCCC3)cc2)c2ccc(O)cc12` [Bazedoxifene acetate], in assay [4], the 1-h baseline activity was -14.5. Further, the habituation in assay [3] was found to be 0.95. The combined optomotor response in assay [2] was -0.163.
As to `CCOC(=O)[C@H](CCc1ccccc1)N[C@@H](C)C(=O)N1[C@H](C(=O)O)C[C@@H]2CCC[C@@H]21` [Ramipril], the excitability in assay [5] was 6.38. Moreover, in assay [3], the habituation was found to be 0.42. Further, the combined optomotor response in assay [2] was 3.49.
As for `CCCCNc1cc(C(=O)O)cc(S(N)(=O)=O)c1Oc1ccccc1` [Bumetanide], in assay [4], the 1-h baseline activity turned out to be 3. Also, in assay [2], the combined optomotor response was found to be 9.27.
`CCCc1nc(C(C)(C)O)c(C(=O)O)n1Cc1ccc(-c2ccccc2-c2nnn[nH]2)cc1` [Olmesartan]: the excitability in assay [5] is 0.0977. In addition, the combined optomotor response in assay [2] worked out at 1.99.
Take `CN1CCN2c3ncccc3Cc3ccccc3C2C1` (stereo not given) [Mirtazapine]: the excitability in assay [5] is 4.38.
Consider `CCC(=O)O[C@]1(C(=O)SCF)[C@H](C)C[C@H]2[C@@H]3C[C@H](F)C4=CC(=O)C=C[C@]4(C)[C@@]3(F)[C@@H](O)C[C@@]21C` [Fluticasone propionate], for which the excitability in assay [5] worked out at 3.16. Besides, the combined optomotor response in assay [2] came to 2.4.
As for `CCOC(=O)N1CCC(=C2c3ccc(Cl)cc3CCc3cccnc32)CC1` [Loratidine], in assay [4], the 1-h baseline activity is -19.4. In addition, the habituation in assay [3] is -7.35.
With `NC(=O)c1ncn([C@@H]2O[C@H](CO)[C@@H](O)[C@H]2O)n1` [Ribavirin], the excitability in assay [5] is 3.28. For the same compound, the combined optomotor response in assay [2] amounted to 5.43.
Take `CCC(C)(C)C(=O)O[C@H]1C[C@@H](C)C=C2C=C[C@H](C)[C@H](CC[C@@H]3C[C@@H](O)CC(=O)O3)[C@H]21` [Simvastatin]: the excitability in assay [5] is 10.2.
For `Nc1nc(NC2CC2)c2ncn([C@H]3C=C[C@@H](CO)C3)c2n1` [Abacavir hemisulfate], in assay [5], the excitability stood at 0.611. Besides, in assay [3], the habituation came out at 3.13. In addition, the combined optomotor response in assay [2] came out at 4.25.
On to `COc1cc2nc(N3CCN(C(=O)c4ccco4)CC3)nc(N)c2cc1OC` [Prazosin hydrochloride], for which the habituation in assay [3] is 0.443.
Still for that read-out and setting: for `NS(=O)(=O)c1cc(C(=O)O)c(NCc2ccco2)cc1Cl` [Furosemide] the value was 2.23.
In the case of `CCCCCOC(=O)Nc1nc(=O)n([C@@H]2O[C@H](C)[C@@H](O)[C@H]2O)cc1F` [Capecitabine], the excitability in assay [5] stood at 6.07. In addition, the combined optomotor response in assay [2] is 4.98.
On to `CC(C)c1nc(CN(C)C(=O)N[C@H](C(=O)N[C@@H](Cc2ccccc2)C[C@H](O)[C@H](Cc2ccccc2)NC(=O)OCc2cncs2)C(C)C)cs1` [Ritonavir], for which the excitability in assay [5] turned out to be 8.43. Also, in assay [2], the combined optomotor response came to 3.14.
In the case of `O=C(Nc1c(Cl)cncc1Cl)c1ccc(OC(F)F)c(OCC2CC2)c1` [Roflumilast], the 1-h baseline activity in assay [4] is -15.9. Also, the excitability in assay [5] is 13.4. The combined optomotor response in assay [2] was -6.05.
On the same counts, the results for `CCCCC(=O)N(Cc1ccc(-c2ccccc2-c2nnn[nH]2)cc1)[C@H](C(=O)O)C(C)C` [Valsartan] are 3.3, -1.67 and 7.07.
Regarding `CC(CCc1ccc(O)cc1)NCCc1ccc(O)c(O)c1` (stereo not given) [Dobutamine hydrochloride], the startle in assay [1] is -0.893. For the same compound, in assay [2], the combined optomotor response was 1.08.
Turning to `C/C(O)=C(\C#N)C(=O)Nc1ccc(C(F)(F)F)cc1` [Teriflunomide], the 1-h baseline activity in assay [4] was -8.94. Moreover, in assay [2], the combined optomotor response is -4.96.
`CN1CC2c3ccccc3Oc3ccc(Cl)cc3C2C1` (stereo not given) [Asenapine maleate]: in assay [5], the excitability is 14.2. Besides, in assay [2], the combined optomotor response was -7.09.
On to `CN(C)CCc1c[nH]c2ccc(Cn3cncn3)cc12` [Rizatriptan benzoate], for which the 1-h baseline activity in assay [4] was -3.79. Besides, the combined optomotor response in assay [2] worked out at 6.97.
For `C[C@]12CCC(=O)C=C1CC[C@@H]1[C@@H]2[C@@H](O)C[C@@]2(C)[C@H]1CC[C@]2(O)C(=O)CO` [Hydrocortisone], in that order: 1.95 and 4.58.
In the case of `CCCCC1=NC2(CCCC2)C(=O)N1Cc1ccc(-c2ccccc2-c2nnn[nH]2)cc1` [Irbesartan], the 1-h baseline activity in assay [4] was 1.48. Further, the combined optomotor response in assay [2] was -4.91.
As for `CC(=O)O[C@]1(C(C)=O)CC[C@H]2[C@@H]3C=C(C)C4=CC(=O)CC[C@]4(C)[C@H]3CC[C@@]21C` [Megestrol Acetate], the excitability in assay [5] was determined as 12.4. Besides, the combined optomotor response in assay [2] was -8.35.
On to `CN1CCC[C@@H]1Cc1c[nH]c2ccc(CCS(=O)(=O)c3ccccc3)cc12` [Eletriptan hydrobromide], for which the startle in assay [1] amounted to 0.814. The combined optomotor response in assay [2] was -0.376.
